Data reported in PubChem BioAssay (NCATS).
Inconclusive results are not listed. A number with no mark means an inactive call. The source made the active and inactive calls. The call rests on the fitted dose curve; in most records, active means well fitted cell-killing curve with a large enough effect; inconclusive means small, poorly fitted or top-dose-only effect, or effect the other way; inactive means no such curve, though single readings can be large or run the other way.

Assay: Quantitative High-Throughput drug screen in 47 multiple myeloma cell lines against the NCATS MIPE library collection: Delta47_JCRB cell viability assay (AID 1918925; further: nearly all actives have a fitted effect of over 45% in size)
Settings: Delta47 myeloma viability, CellTiter-Glo ATP, 48 h; series mostly up to 45.8 µM; viability (% of DMSO): at the top concentration
Source text: PI: Beverly A. Mock Ph.D.
Laboratory of Cancer Biology and Genetics,
Center for Cancer Research, National Cancer Institute,
National Institute of Health, Bethesda, Maryland
Drug resistance and disease progression are common in multiple myeloma (MM) patients, underscoring the need for new therapeutic combinations. […] We hypothesized that effective combinations would reduce MYC expression and enhance p16 activity. […] These preclinical data identify potentially useful drug combinations for evaluation in drug-resistant MM and reveal potential mechanisms of combined drug sensitivity.
Described herein is the primary MIPE qHTS used to cherrypick compounds. Validated compounds were then further tested for potential synergistic activiy.
[1] Peat TJ, Gaikwad SM, Dubois W, Gyabaah-Kessie N, Zhang S, Gorjifard S, Phyo Z, Andres M, Hughitt VK, Simpson RM, Miller MA, Girvin AT, Taylor A, Williams D, D'Antonio N, Zhang Y, Rajagopalan A, Flietner E, Wilson K, Zhang X, Shinn P, Klumpp-Thomas C, McKnight C, Itkin Z, Chen L, Kazandijian D, Zhang J, Michalowski AM, Simmons JK, Keats J, Thomas CJ, Mock BA. Drug combinations identified by high-throughput screening promote cell cycle transition and upregulate Smad pathways in myeloma. Cancer Lett. 2023 Aug 1;568:216284. doi: 10.1016/j.canlet.2023.216284. Epub 2023 Jun 24. PMID: 37356470; PMCID: PMC10408729.
SEQUENCE No. (e.g., 1, 2, 3, etc.); […] (e.g., Cells, Incubation, Reagent, etc.); VALUE and DESCRIPTION.
1; Cells; 5 uL; white, solid bottom 1536-well Greiner assay plate.
2; Compounds; 23 nL; Kalypsis pin tool (Wako USA) equipped with a 1536-well pin head to transfer to the assay plates.
3; Incubation; 48 hours; 37C incubation.
4; Reagent;5uL; CellTiter Glo (Promega).
5; Detector; 425V; Luminescence; Viewlux PerkinElmer.
NOTES (numbers refer to Sequence numbers above)
1. The cell-based screening methods employed in this study were like those previously published. Briefly, the corresponding myeloma cell lines were screened in 1,536-well plates with 500 cells, 5-uL per well for inhibition of cell viability (assessed by measuring ATP levels with CellTiterGlo).
2. NCATS MIPE 4.0 library of approved and investigational drugs were added using the Kalypsis pin tool. Wells treated with DMSO only for 100% viability and media only wells for 0% viability were used as controls.
3. The assay plates were covered and incubated for 48 hours in a 37C, 5% CO2 incubator with controlled humidity.
4. After 48 hours, CellTilter-GloTM luminescent substrate mix (Promega) reagent was added to the assay plate and plates we incubated for 5 min at room temperature.
5. Signal was measured as median relative luminescence units on a ViewLux (PerkinElmer) multiplate reader.
[1] Heske CM, Davis MI, Baumgart JT, Wilson K, Gormally MV, Chen L, Zhang X, Ceribelli M, Duveau DY, Guha R, Ferrer M, Arnaldez FI, Ji J, Tran HL, Zhang Y, Mendoza A, Helman LJ, Thomas CJ. Matrix Screen Identifies Synergistic Combination of PARP Inhibitors and Nicotinamide Phosphoribosyltransferase (NAMPT) Inhibitors in Ewing Sarcoma. Clin Cancer Res. 2017 Dec 1;23(23):7301-7311. doi: 10.1158/1078-0432.CCR-17-1121. Epub 2017 Sep 12. PMID: 28899971; PMCID: PMC6636827.
Potency means the concentration at half of the fitted maximal effect.

| SMILES | Potency | viability (% of DMSO) |
| --- | --- | --- |
| CN(C)c1ccc2nc3ccc(=[N+](C)C)cc-3sc2c1 | 6.62 µM (active) | – |
| COc1cc2nc(N3CCN(C(=O)C4CCCO4)CC3)nc(N)c2cc1OC (stereo not given) | – | 87.5% |
| O=C(O)c1cn(-c2ccc(F)cc2)c2cc(N3CCNCC3)c(F)cc2c1=O | – | 126% |
| CC1=C(C(=O)O)N2C(=O)[C@@H](NC(=O)[C@H](N)C3=CCC=CC3)[C@H]2SC1 | – | 114% |
| CC[C@]1(O)C[C@H]2CN(CCc3c([nH]c4ccccc34)[C@@](C(=O)OC)(c3cc4c(cc3OC)N(C=O)[C@H]3[C@@](O)(C(=O)OC)[C@H](OC(C)=O)[C@]5(CC)C=CCN6CC[C@]43[C@@H]65)C2)C1 | 0.0047 µM (active) | – |
| O=c1cc(N2CCOCC2)oc2c(-c3ccccc3)cccc12 | 1.48 µM (active) | – |
| COCCCN1CCC(NC(=O)c2cc(Cl)c(N)c3c2OCC3)CC1 | 18.7 µM (active) | – |
| O=P(O)(O)C(O)(Cn1ccnc1)P(=O)(O)O | – | 108% [at 23.2 µM] |
| CCc1nc(N)nc(N)c1-c1ccc(Cl)cc1 | – | 81.6% |
| Cc1cccc(C#Cc2ccccc2)n1 | – | 113% |
| CCC1=C(C)CN(C(=O)NCCc2ccc(S(=O)(=O)NC(=O)NC3CCC(C)CC3)cc2)C1=O (stereo not given) | – | 142% |
| CCCOc1ccc2nc(NC(=O)OC)[nH]c2c1 | 0.0118 µM (active) | – |
| COc1c2occc2cc2ccc(=O)oc12 | – | 81.2% |
| CC1(C)CCC(C)(C)c2cc(NC(=O)c3ccc(C(=O)O)cc3)ccc21 | 16.6 µM (active) | – |
| COc1ccccc1N1CCN(CCN(C(=O)C2CCCCC2)c2ccccn2)CC1 | 10.5 µM (active) | – |
| COC(=O)N[C@H](C(=O)N[C@@H](Cc1ccccc1)[C@@H](O)CN(Cc1ccc(-c2ccccn2)cc1)NC(=O)[C@@H](NC(=O)OC)C(C)(C)C)C(C)(C)C | – | 84.6% |
| CCN(CC)CCOc1ccc(Nc2ncc3cc(-c4c(Cl)cccc4Cl)c(=O)n(C)c3n2)cc1 | 1.32 µM (active) | – |
| CC(C)[N+]1(C)[C@@H]2CC[C@H]1CC(OC(=O)C(CO)c1ccccc1)C2 (stereo not given in full) | – | 88.6% |
| CC(C)[C@H](N)C(=O)OCCOCn1cnc2c(=O)[nH]c(N)nc21 | – | 108% |
| O=C(c1ccccc1)c1ccc2n1CCC2C(=O)O (stereo not given) | 9.35 µM (active) | – |

| SMILES | Potency | viability (% of DMSO) |
| --- | --- | --- |
| CN(C)CCc1c[nH]c2ccc(Cn3cncn3)cc12 | – | 129% |
| Cc1cc(Cl)ccc1OCCCC(=O)NO | 2.96 µM (active) | – |
| Cc1ccc(NC(=O)c2ccc(CN3CCN(C)CC3)cc2)cc1Nc1nccc(-c2cccnc2)n1 | 20.9 µM (active) | – |
| CCN(CC)C(=S)SSC(=S)N(CC)CC | 0.0118 µM (active) | – |
| CC(C)Oc1ccc2c(=O)c(-c3ccccc3)coc2c1 | – | 108% |
| CC1(C)C(=O)N(CCN2CCC(C(=O)c3ccc(F)cc3)CC2)c2ccccc21 | 16.6 µM (active) | – |
| O=C(CCc1ccc(O)cc1)c1c(O)cc(O)cc1O | 0.118 µM (active) | – |
| c1ccc2[nH]c(-c3cscn3)nc2c1 | – | 103% |
| Cc1cc(C2CCCCC2)n(O)c(=O)c1 | 6.62 µM (active) | – |
| CCN(CC)CCOc1ccc(Cc2ccccc2)cc1 | – | 101% |
| Nc1nc(Cl)nc2c1ncn2[C@H]1C[C@H](O)[C@@H](CO)O1 | 0.235 µM (active) | – |
| COc1cc(Nc2c(C#N)cnc3cc(OCCCN4CCN(C)CC4)c(OC)cc23)c(Cl)cc1Cl | 3.72 µM (active) | – |
| CCOC(=O)C1=C[C@@H](OC(CC)CC)[C@H](NC(C)=O)[C@@H](N)C1 | – | 81.8% |
| CCC(C)(Oc1ccc(C2(c3ccc(OC(C)(CC)C(=O)O)cc3)CCCCC2)cc1)C(=O)O (stereo not given) | – | 113% |
| Nc1cc(C(Cl)=C(Cl)Cl)c(S(N)(=O)=O)cc1S(N)(=O)=O | – | 107% |
| O=C(O)c1cccc(-c2noc(-c3ccccc3F)n2)c1 | – | 116% |
| Cc1cccc(CN2CCN(C(c3ccccc3)c3ccc(Cl)cc3)CC2)c1 (stereo not given) | 8.33 µM (active) | – |
| CN(C)[C@@H](CCOc1cccc2ccccc12)c1ccccc1 | 18.7 µM (active) | – |
| O=C(NOCC1CC1)c1ccc(F)c(F)c1Nc1ccc(I)cc1Cl | 20.9 µM (active) | – |
| Nc1nc(N)c(N=O)c(OCC2CCCCC2)n1 | 4.18 µM (active) | – |
